Compounds without any hit were thinned out: in the full panel of roughly 79,000, 15% have a hit. Unmarked numbers belong to inactive results. Activity calls are given as the source filed them. Cut-off read from the data, not from the text of the source: active = growth inhibition above about 70%; inactive = the rest.

Test [1] can be described thus: NCI Yeast Anticancer Drug Screen. Data for the rad50 strain (AID 155).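 Note: 0% = growth of vehicle-only cultures of the same strain.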 Particulars: S. cerevisiae rad50 strain growth inhibition, stronger effect = higher value. The gist of the method:
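Vehicle-treated cultures provide the reference for the growth inhibition reported for compound-exposed, repair-deficient yeast.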

Test [2] can be described thus: NCI Yeast Anticancer Drug Screen. Data for the mec2-1 strain (AID 157). The following applies: S. cerevisiae mec2-1 strain, stronger effect = higher value. The method, boiled down: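 Vehicle-treated cultures served as reference for growth inhibition of compound-exposed mec2-1 yeast.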
The nature of test [3]: NCI Yeast Anticancer Drug Screen. Data for the sgs1 mgt1 strain (AID 161).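 Note: 0% = growth of cultures given vehicle only.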 Particulars: S. cerevisiae sgs1 mgt1 strain, stronger effect = higher value. The method, boiled down:
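Test agents were incubated with a DNA-repair-mutant yeast strain. Growth was then read and compared against vehicle-treated controls.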

The nature of test [4]: NCI Yeast Anticancer Drug Screen. Data for the cln2 rad14 strain (AID 165).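 Note: 0% = growth equal to vehicle treated cultures.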 Particulars: S. cerevisiae cln2 rad14 strain, stronger effect = higher value. The method, boiled down:
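Each compound was tested on cln2 rad14 yeast. Inhibition of growth was calculated against vehicle-exposed controls.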

A short description of test [5]: NCI Yeast Anticancer Drug Screen. Data for the bub3 strain (AID 167). The following applies: S. cerevisiae bub3 mutant strain, stronger effect = higher value. The method, boiled down: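 Mutant yeast screening strain plus compound; vehicle-treated cultures serve as the 0% inhibition reference.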
Test [6] in a line: NCI Yeast Anticancer Drug Screen. Data for the mlh1 rad18 strain (AID 175). The following applies: S. cerevisiae mlh1 rad18 strain growth inhibition, stronger effect = higher value. The gist of the method: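 Vehicle-treated cultures served as the reference for growth inhibition in a yeast strain carrying DNA damage repair alterations exposed to each compound.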
[7] abbreviates: at 5.0 µM (retest, dose inferred, filed as 0.5).
[8] abbreviates: at 50.0 µM (retest, dose inferred, filed as 5.0).

Regarding `CCC(C1SC(=S)NC1=O)C1SC(=S)NC1=O` (configuration not stated), the growth inhibition in test [1] (setting [7]) is 3%; in test [1] (setting [8]), 13%; in test [1] (at 50.0 µM), 99.3% (active); in test [2] (setting [7]), -1%; in test [2] (setting [8]), 29%; in test [2] (at 50.0 µM), 99.6% (active). In addition, the growth inhibition in test [3] (setting [7]) is 10%; in test [3] (setting [8]), 41%; in test [3] (at 50.0 µM), 99.4% (active); in test [4] (setting [7]), -9%; in test [4] (setting [8]), -2%; in test [4] (at 50.0 µM) it was 82.9% (active). The growth inhibition in test [5] (setting [7]) was -4%; in test [5] (setting [8]), 6%; in test [5] (at 50.0 µM), 99.5% (active); in test [6] (setting [7]) it was -1%; in test [6] (setting [8]) it was 35%; in test [6] (at 50.0 µM), 99% (active).
As for `CCOP(=O)(OCC)/C(C#N)=C/c1ccc(Oc2ccccc2)cc1`, the growth inhibition is -12% in test [1] (setting [7]); 97% (active) in test [1] (setting [8]); 90.2% (active) in test [1] (at 50.0 µM); -42% in test [2] (setting [7]); 98% (active) in test [2] (setting [8]); 93.6% (active) in test [2] (at 50.0 µM). For the same compound, the growth inhibition in test [3] (setting [7]) is -11%; in test [3] (setting [8]), 97% (active); in test [3] (at 50.0 µM) it was 91.5% (active); in test [4] (setting [7]), -5%; in test [4] (setting [8]), 98% (active); in test [4] (at 50.0 µM), 90.6% (active). The growth inhibition is -3% in test [5] (setting [7]); 94% (active) in test [5] (setting [8]); 90.5% (active) in test [5] (at 50.0 µM); 1% in test [6] (setting [7]); 97% (active) in test [6] (setting [8]); 89.8% (active) in test [6] (at 50.0 µM).
In the case of `CCCCC(CC)C(O)C(=O)O` (configuration not stated), the growth inhibition in test [1] (setting [7]) is 2%; in test [1] (setting [8]), 30%; in test [1] (at 50.0 µM) it was 46.8%; in test [2] (setting [7]), -1%; in test [2] (setting [8]), 27%; in test [2] (at 50.0 µM) it was 45.7%. In addition, the growth inhibition in test [3] (setting [7]) was 4%; in test [3] (setting [8]) it was 4%; in test [3] (at 50.0 µM), 40.4%; in test [4] (setting [7]) it was 6%; in test [4] (setting [8]), 32%; in test [4] (at 50.0 µM), 26.6%. Moreover, the growth inhibition in test [5] (setting [7]) was 1%; in test [5] (setting [8]), 26%; in test [5] (at 50.0 µM), 33.9%; in test [6] (setting [7]) it was -2%; in test [6] (setting [8]), 31%; in test [6] (at 50.0 µM), 54.4%.
Consider `O=[N+]([O-])c1ccc(C(Br)(Br)c2ccc([N+](=O)[O-])cc2)cc1`, for which the growth inhibition in test [1] (setting [7]) was 99% (active); in test [1] (setting [8]), 99% (active); in test [1] (at 50.0 µM) it was 99.7% (active); in test [2] (setting [7]), 97% (active); in test [2] (setting [8]), 100% (active); in test [2] (at 50.0 µM) it was 99.7% (active). Besides, the growth inhibition in test [3] (setting [7]) was 100% (active); in test [3] (setting [8]), 100% (active); in test [3] (at 50.0 µM), 99.8% (active); in test [4] (setting [7]), 95% (active); in test [4] (setting [8]), 99% (active); in test [4] (at 50.0 µM), 99.3% (active). The growth inhibition in test [5] (setting [7]) was 80% (active); in test [5] (setting [8]) it was 99% (active); in test [5] (at 50.0 µM), 99.5% (active); in test [6] (setting [7]) it was 93% (active); in test [6] (setting [8]), 99% (active); in test [6] (at 50.0 µM) it was 99.5% (active).
Take `O=C(Nc1ccc(Cl)cc1)Nc1nnc2nc(C(C(=O)/C=C/c3ccccc3)c3nc4nnc(NC(=O)Nc5ccc(Cl)cc5)n4[nH]c3=O)c(=O)[nH]n12`: the growth inhibition in test [1] (setting [7]) was -8%; in test [1] (setting [8]), 11%; in test [1] (at 50.0 µM) it was 48.5%; in test [2] (setting [7]), -7%; in test [2] (setting [8]), -3%; in test [2] (at 50.0 µM), 48%. Besides, the growth inhibition in test [3] (setting [7]) is 4%; in test [3] (setting [8]), 2%; in test [3] (at 50.0 µM) it was 46.6%; in test [4] (setting [7]), -8%; in test [4] (setting [8]), 2%; in test [4] (at 50.0 µM) it was 28.6%. Besides, the growth inhibition was -11% in test [5] (setting [7]); 7% in test [5] (setting [8]); 39.5% in test [5] (at 50.0 µM); -6% in test [6] (setting [7]); 8% in test [6] (setting [8]); 63.2% in test [6] (at 50.0 µM).
With `O=C1Nc2c(Cl)cc(Cl)cc2/C1=N/N=C/c1ccco1`, the growth inhibition is 24% in test [1] (setting [7]); 84% (active) in test [1] (setting [8]); 52.6% in test [1] (at 50.0 µM); 26% in test [2] (setting [7]); 83% (active) in test [2] (setting [8]); 53.4% in test [2] (at 50.0 µM). For the same compound, the growth inhibition in test [3] (setting [7]) is 28%; in test [3] (setting [8]) it was 68%; in test [3] (at 50.0 µM) it was 67.3%; in test [4] (setting [7]), 28%; in test [4] (setting [8]), 74% (active); in test [4] (at 50.0 µM), 63.2%. Further, the growth inhibition in test [5] (setting [7]) is 21%; in test [5] (setting [8]), 83% (active); in test [5] (at 50.0 µM), 55.4%; in test [6] (setting [7]), 37%; in test [6] (setting [8]), 94% (active); in test [6] (at 50.0 µM) it was 89.2% (active).
As to `O=C(NC(c1ccccc1)N1CCOCC1)c1ccccc1` (configuration not stated), the growth inhibition in test [1] (setting [7]) was 2%; in test [1] (setting [8]) it was -1%; in test [1] (at 50.0 µM) it was 99% (active); in test [2] (setting [7]), -7%; in test [2] (setting [8]), 7%; in test [2] (at 50.0 µM), 95.6% (active). Besides, the growth inhibition in test [3] (setting [7]) is 0%; in test [3] (setting [8]), -3%; in test [3] (at 50.0 µM), 96.3% (active); in test [4] (setting [7]) it was -2%; in test [4] (setting [8]), 3%; in test [4] (at 50.0 µM), 76.9% (active). Also, the growth inhibition was -3% in test [5] (setting [7]); -2% in test [5] (setting [8]); 83.4% (active) in test [5] (at 50.0 µM); -9% in test [6] (setting [7]); -1% in test [6] (setting [8]); 98.8% (active) in test [6] (at 50.0 µM).
As for `Cc1ccc2nc(CC(=O)c3cccnc3)c(CC(=O)c3cccnc3)nc2c1`, the growth inhibition in test [1] (setting [7]) is 7%; in test [1] (setting [8]), 95% (active); in test [1] (at 50.0 µM), 76.3% (active); in test [2] (setting [7]) it was 12%; in test [2] (setting [8]), 94% (active); in test [2] (at 50.0 µM), 63.2%. Moreover, the growth inhibition was -1% in test [3] (setting [7]); 87% (active) in test [3] (setting [8]); 66.7% in test [3] (at 50.0 µM); 14% in test [4] (setting [7]); 96% (active) in test [4] (setting [8]); 76.3% (active) in test [4] (at 50.0 µM). In addition, the growth inhibition was 8% in test [5] (setting [7]); 93% (active) in test [5] (setting [8]); 60.7% in test [5] (at 50.0 µM); 1% in test [6] (setting [7]); 91% (active) in test [6] (setting [8]); 60.5% in test [6] (at 50.0 µM).
`O=C1C=C(c2ccccc2)OC1(Nc1ccccc1)c1ccccc1` (configuration not stated): the growth inhibition in test [1] (setting [7]) was 4%; in test [1] (setting [8]), 60%; in test [1] (at 50.0 µM), 71.7% (active); in test [2] (setting [7]), 4%; in test [2] (setting [8]), 65%; in test [2] (at 50.0 µM), 56.6%. The growth inhibition in test [3] (setting [7]) was 2%; in test [3] (setting [8]), 62%; in test [3] (at 50.0 µM), 76.4% (active); in test [4] (setting [7]) it was 9%; in test [4] (setting [8]), 53%; in test [4] (at 50.0 µM), 45.2%. For the same compound, the growth inhibition in test [5] (setting [7]) was 11%; in test [5] (setting [8]), 62%; in test [5] (at 50.0 µM), 72.8% (active); in test [6] (setting [7]), 9%; in test [6] (setting [8]) it was 67%; in test [6] (at 50.0 µM) it was 59.9%.

For the origin of these results see PubChem BioAssay (NCI).
